A3G deaminase: APOBEC3G (human) deaminase inhibition | AID 493012 | inhibition, % at 20 µM | Q9HC16 | actives 0.28% (n = 330,000) | recombinant A3G, ssDNA deamination FAM/TAMRA fluorescence;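 active means inhibition of at least 40% at 20 µM, with no more than 30% in the related APOBEC3A deaminase screen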;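 further: plate controls were DMSO wells with A3G for no effect and wells lacking A3G enzyme for full effect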
aDG glyco up: alpha-DG glycosylation activation. Pro5-aDG cells, alpha-DG glycosylation AlphaScreen (IIH6); 0% Pro5, 100% B10-LARGE cell signal. activation, % at 10 µM. actives 0.22% (n = 360,000). AID 624168;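 active means activation of at least 8% versus controls, or a plate z-score of at least 8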;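 further: Pro5 are CHO cells carrying HIG-tagged alpha-DG that lacks glycosylation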
ALR inh: human ALR oxidase inhibition via reduced H2O2; P55789; purified ALR, DTT oxidation, H2O2 HRP-luminol luminescence; inhibition, % (test concentration not listed); actives 3.8% (n = 290,000);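 active means mean replicate inhibition above about 79%, with every replicate also reaching it, limit read from the data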
Target sequence (P55789 whole entry, looked up): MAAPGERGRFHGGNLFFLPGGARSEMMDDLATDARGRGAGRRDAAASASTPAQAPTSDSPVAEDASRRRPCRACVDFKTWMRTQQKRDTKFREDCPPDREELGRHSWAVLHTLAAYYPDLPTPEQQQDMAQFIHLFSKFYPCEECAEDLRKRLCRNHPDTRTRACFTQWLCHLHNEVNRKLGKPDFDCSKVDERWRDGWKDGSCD
PHOSPHO1 block: blocks human PHOSPHO1 phosphatase activity | recombinant PHOSPHO1, absorbance phosphatase assay | inhibition, % at 13.3 µM | actives 1.1% (n = 290,000); in the data active means inhibition above about 60%
APOBEC3A inh: human APOBEC3A DNA deaminase inhibition; P31941; inhibition, % at 20 µM; recombinant A3A, FAM/TAMRA ssDNA deamination fluorescence; actives 0.41% (n = 330,000);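 active means at least 40% inhibition at 20 µM here, with at most 30% in a related deaminase screen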;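 further: plate controls were A3A with DMSO for no effect and wells lacking A3A enzyme for full effect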
Target sequence (P31941 whole entry, looked up): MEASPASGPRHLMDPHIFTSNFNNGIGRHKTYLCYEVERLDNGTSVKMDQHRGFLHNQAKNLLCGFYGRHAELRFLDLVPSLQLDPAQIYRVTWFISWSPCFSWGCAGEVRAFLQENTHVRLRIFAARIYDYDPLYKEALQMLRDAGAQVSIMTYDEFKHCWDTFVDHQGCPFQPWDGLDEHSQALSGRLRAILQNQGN
rCAG binder: r(CAG) repeat RNA binding; TO-PRO-1 dye displacement fluorescence; inhibition, % at 3 µM; actives 1.3% (n = 370,000);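 active means inhibition above the plate cutoff, the mean of all test compounds on that plate plus 3 SD, cut at about 35% in these data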;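 further: 0% = DMSO alone and 100% = 100 µM mitoxantrone as full dye displacement; higher means more dye released from RNA so lower well fluorescence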
A3G conf: confirmation of human APOBEC3G DNA deaminase inhibitors | actives 72% (n = 890) | inhibition, % at 20 µM | shares compounds with A3G deaminase | AID 493152 | recombinant A3G ssDNA deaminase, UDG/FAM-TAMRA fluorescence;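 active means inhibition reaching a set limit in any replicate at 20 µM, the limit being 80% of the first screen's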
UDG ctr A3G: inhibits E. coli UDG, flagging false APOBEC3G inhibitors; shares compounds with A3G deaminase; UDG counterscreen, FAM/TAMRA oligo fluorescence; inhibition, % at 20 µM; 710 tested, under 10 active;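 active means compounds giving 40% or more inhibition at 20 µM in any one of the three replicates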;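 further: plate controls were DMSO wells with UDG and oligo for no effect and DMSO wells lacking both for full effect; inhibitors lower the FAM signal released by uracil excision and alkaline cleavage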
Target sequence (P12295 whole entry, looked up): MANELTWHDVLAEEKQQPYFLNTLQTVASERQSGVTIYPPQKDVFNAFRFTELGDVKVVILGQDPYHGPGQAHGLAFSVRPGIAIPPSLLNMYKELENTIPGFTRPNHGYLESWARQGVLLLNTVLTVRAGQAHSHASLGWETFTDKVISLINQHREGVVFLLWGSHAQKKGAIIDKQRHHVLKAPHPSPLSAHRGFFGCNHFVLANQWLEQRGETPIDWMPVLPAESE
* marks the source's active call; other numbers are inactive results; · = not tested or not shown. Shown are actives, neighbours in structure and some others; about 5.4% of the full set was active somewhere.

SMILES | A3G deaminase | aDG glyco up | ALR inh | PHOSPHO1 block | APOBEC3A inh | rCAG binder | A3G conf | UDG ctr A3G
CN(C)c1ccc(/C=N/Nc2cccc(C(=O)O)c2)cc1 | 47* | 0 | 99* | 5 | 2 | 5 | 27 | ·
COc1ccc(/C=C/C(=O)NNc2c(F)c(F)cc(F)c2F)cc1OC | 60* | 0 | 0 | 17 | 0 | 2 | 4 | -4
CCC(Sc1nc(N)cc(N)n1)C(=O)O (configuration not stated) | 44* | 0 | · | -2 | 2 | 0 | 4 | ·
Cc1nn(CCc2n[nH]c(=S)n2C2CCCCC2)c(C)c1Br | 4 | 0 | 2 | -8 | 8 | 1 | · | ·
CCn1c(-c2cc3c(C(F)(F)F)nn(C)c3s2)n[nH]c1=S | 41* | 0 | 58 | 37 | -8 | 4 | 63* | -2
Cc1ccc(CN2CCC[C@]3(N[C@H](c4ccc(C(F)(F)F)cc4)[C@@H]4C(=O)N(Cc5ccccc5)C(=O)[C@@H]43)C2=O)cc1 | · | 0 | · | · | · | 4 | · | ·
Cc1ccc(Oc2cccc3c2S(=O)(=O)N([C@H](C)c2ccccc2)C[C@@H](COCc2ccccc2)O3)cc1 | · | · | · | · | · | 6 | · | ·
C=CCn1c(-c2cccc(OC)c2)n[nH]c1=S | 51* | 0 | 96* | 11 | 0 | 1 | 13 | ·
Cc1ccc(C(=O)NNC(=S)NC(=O)c2ccccc2)cc1 | -3 | 0 | 29 | · | 0 | 14 | · | ·
CCOC(=O)CSc1n[nH]c(=S)s1 | 87* | 0 | · | 60* | -2 | 0 | 72* | -1
CCOC(=O)c1[nH]cc(-c2ccccc2)c1N1CCOCC1 | 62* | 0 | 9 | 80* | 1 | -4 | 41* | -4
CC(=O)c1ccc(-c2cc(C(C)=O)c3n(c2=O)CCC3)cc1 | · | · | · | · | · | 1 | · | ·
CCCCCCn1c(SCC(=O)OC)nc2c1c(=O)[nH]c(=O)n2C | 45* | 0 | · | 83* | 0 | -1 | 68* | -4
Cc1cc(C(=O)CSc2nncs2)c(C)n1Cc1ccco1 | -6 | 0 | 3 | 30 | 0 | 1 | · | ·
COc1ccc(CN2CCNC(=O)C2CC(=O)N(Cc2nccn2C)C(C)C)c(OC)c1 (configuration not stated) | 43* | 0 | -7 | 22 | 24 | -6 | 16* | -4
COCc1cc(C)c(C#N)c(=S)[nH]1 | 80* | 0 | 21 | 42 | 2 | · | 79* | -3
O=C(Nc1cccc(S(=O)(=O)Nc2ccccc2F)c1)c1ccc2ccccc2n1 | 56* | 2 | 1 | 6 | 2 | 31 | 61* | -3
COc1ccc(Cc2c(O)nc(SCC(C)C)[nH]c2=O)cc1 | -9 | 0 | 9 | · | -8 | -2 | · | ·
COc1cc(/C=N/n2c(-c3n[nH]c4c3CCC4)n[nH]c2=S)cc(OC)c1O | 54* | 0 | 95* | -64 | -1 | -1 | 68* | -2
O=C(NC[C@H]1CCCO1)c1cccc2c1C(=O)c1ccc(-c3ccc(F)cc3OCc3ccccc3)cc1S2(=O)=O | -2 | 0 | 6 | · | 1 | 22 | · | ·
Nc1nc(-c2ccccc2)c(N=Nc2ccccc2Cl)s1 | -4 | -1 | · | -18 | -2 | 25 | · | ·
CCOC(=O)/C=C/C(=O)Nc1cccc([N+](=O)[O-])c1 | 40* | 0 | · | -7 | 4 | · | 64* | 4
CCCCOc1ccccc1N | -2 | 0 | -9 | 2 | -3 | -2 | · | ·
COc1ccc(S(=O)(=O)Nc2nnc(C(C)(C)C)s2)cc1 | 50* | 0 | -3 | 98* | 5 | 8 | 20* | 2
O=c1c2ccccc2sn1-c1ccc(S(=O)(=O)N2CCCCC2)cc1 | 64* | 0 | -2 | · | -2 | 4 | 65* | 2
SMILES | A3G deaminase | aDG glyco up | ALR inh | PHOSPHO1 block | APOBEC3A inh | rCAG binder | A3G conf | UDG ctr A3G
Cc1nc(C(F)(F)F)ccc1C(=O)N1CCC(C)(C(=O)NS(=O)(=O)C2CC2)C1 (configuration not stated) | · | 0 | · | · | · | 1 | · | ·
CC(C)Cn1c(-c2ccco2)n[nH]c1=S | 46* | 4 | 3 | 80* | 1 | 2 | 21 | ·
O=c1c2ccccc2n2c(=S)[nH]nc2n1-c1ccccc1 | 58* | 0 | 48 | 43 | -6 | 3 | 69* | -2
Cc1nc2[nH]c(=S)[nH]c2cc1Br | 47* | 0 | -1 | 101* | -2 | -1 | 82* | 2
CCCCC(=O)N(C)c1c(CC)nc2c(OCC(=O)C(C)(C)C)cccn12 | · | 0 | · | · | · | -2 | · | ·
CCN(CC)C(=O)C1=C(C)N(CCCOC)C(=O)C(CC(=O)NCc2cccs2)C1 (configuration not stated) | · | 0 | · | · | · | 1 | · | ·
O=[N+]([O-])c1ccc2c(c1)-c1ccccc1C2O (configuration not stated) | · | 0 | · | · | · | 5 | · | ·
CCn1c(N)c(C(=O)NC)sc1=S | 59* | 0 | 99* | 56 | 2 | 2 | 24 | ·
Cn1c(-c2cc3c(C(F)(F)F)nn(C)c3s2)n[nH]c1=S | 53* | 0 | 13 | -5 | -2 | 2 | 77* | 1
C=CCn1c(-c2cc(Cl)ccc2OC)n[nH]c1=S | 46* | 0 | 42 | 92* | -5 | 0 | 81* | 2
COC(=O)c1cc2c(n1S(=O)(=O)c1ccc(C)cc1)C(=O)C(=O)c1[nH]cc(C(=O)OCc3ccccc3)c1-2 | · | -1 | · | · | · | · | · | ·
COC(=O)[C@]12C[C@H](CC(=O)N3CCSCC3)C(=O)N(Cc3ccc4c(c3)OCO4)C1=C[C@H](C(C)(C)C)O[C@@H]2C | · | · | · | · | · | -1 | · | ·
C(=N\NC1=Nc2cccc3cccc1c23)/c1ccccc1 | 41* | 0 | -1 | 0 | 3 | 6 | -1 | ·
CCC(CC)C(C(=O)NCc1ccccc1)N(C)Cc1ccc(Cl)c(Cl)c1 (configuration not stated) | · | 0 | · | · | · | 4 | · | ·
CN(CC(=O)Nc1ccc(F)cc1)C(=O)CSc1nccn1C | -11 | 0 | -4 | · | -3 | 3 | · | ·
O=C1C(Cl)=C(NC(=O)c2ccccc2)C(=O)C(Cl)=C1NC(=O)c1ccccc1 | 86* | 0 | · | 36 | 2 | 10 | 91* | ·
O=C(NCCc1c[nH]c2ccccc12)OCc1cn(-c2cccc(Cl)c2)nn1 | · | · | · | · | · | 4 | · | ·

Screening data deposited in PubChem by several laboratories.
